Source: PubChem BioAssay AID1159580 (chemical genetic matrix, 2015)
In all, about 5,500 compounds went through this assay and about 2,000 (36%) were called active. Inconclusive results (about 18%) are left out. The list shows a part of the results. Values without a mark were called inactive. No stated cut-off is given here; in the data, active means normalized growth mostly below about 0.91 (no sharp cut-off); inconclusive means no clear call, values can overlap the other calls; inactive means mostly above about 0.92.

Assay: chemical genetic growth profiling, strain panel (AID 1159580);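 further: tested at 20 µM; growth read once vehicle control cultures reached saturation at 30 °C; 1 = growth at the plate median or of vehicle wells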
Details: growth OD

## O=C(O)C(O)C(O)C(=O)O (configuration not stated)
S. cerevisiae deletion strains, locus YJR075W, strain HOC1, stronger effect = lower value
  normalized growth: 0.993
S. cerevisiae deletion strains, locus YKL009W, strain mrt4, stronger effect = lower value
  normalized growth: 0.985
S. cerevisiae deletion strains, locus YKL068W, stronger effect = lower value
  normalized growth: 0.98
S. cerevisiae deletion strains, locus YKL085W, strain MDH1 (second series), stronger effect = lower value
  normalized growth: 0.986
S. cerevisiae deletion strains, locus YKL085W, strain MDH1, stronger effect = lower value
  normalized growth: 0.986
S. cerevisiae deletion strains, locus YKL160W, strain elf1, stronger effect = lower value
  normalized growth: 1.01
S. cerevisiae deletion strains, locus YKL190W, strain CNB1, stronger effect = lower value
  normalized growth: 0.978
S. cerevisiae deletion strains, locus YKR001C, strain vps1, stronger effect = lower value
  normalized growth: 0.983
S. cerevisiae deletion strains, locus YKR026C, strain gcn3, stronger effect = lower value
  normalized growth: 1.01
S. cerevisiae deletion strains, locus YKR091W, strain srl3, stronger effect = lower value
  normalized growth: 1
S. cerevisiae deletion strains, locus YLL001W, strain dnm1, stronger effect = lower value
  normalized growth: 0.992
S. cerevisiae deletion strains, locus YLL026W, stronger effect = lower value
  normalized growth: 0.972
S. cerevisiae deletion strains, locus YLL041C, strain sdh2, stronger effect = lower value
  normalized growth: 0.994
S. cerevisiae deletion strains, locus YLR027C, strain aat2, stronger effect = lower value
  normalized growth: 0.999
S. cerevisiae deletion strains, locus YLR039C, strain RIC1, stronger effect = lower value
  normalized growth: 0.961
S. cerevisiae deletion strains, locus YLR058C, strain SHM2, stronger effect = lower value
  normalized growth: 0.976
S. cerevisiae deletion strains, locus YLR102C, strain apc9, stronger effect = lower value
  normalized growth: 0.988
S. cerevisiae deletion strains, locus YLR113W, strain HOG1, stronger effect = lower value
  normalized growth: 0.938
S. cerevisiae deletion strains, locus YLR221C, strain rsa3, stronger effect = lower value
  normalized growth: 0.986
S. cerevisiae deletion strains, locus YLR258W, strain gsy2, stronger effect = lower value
  normalized growth: 0.998
S. cerevisiae deletion strains, locus YLR262C, strain YPT6 (second series), stronger effect = lower value
  normalized growth: 1.01
S. cerevisiae deletion strains, locus YLR262C, strain YPT6, stronger effect = lower value
  normalized growth: 0.934
S. cerevisiae deletion strains, locus YLR268W, strain sec22, stronger effect = lower value
  normalized growth: 0.971
S. cerevisiae deletion strains, locus YLR320W, strain mms22, stronger effect = lower value
  normalized growth: 1
S. cerevisiae deletion strains, locus YLR330W, strain CHS5, stronger effect = lower value
  normalized growth: 0.991
S. cerevisiae deletion strains, locus YLR342W, strain FKS1 (second series), stronger effect = lower value
  normalized growth: 1.03
S. cerevisiae deletion strains, locus YLR342W, strain FKS1, stronger effect = lower value
  normalized growth: 0.997
S. cerevisiae deletion strains, locus YLR357W, strain rsc2, stronger effect = lower value
  normalized growth: 0.966
S. cerevisiae deletion strains, locus YLR370C, strain arc18, stronger effect = lower value
  normalized growth: 1
S. cerevisiae deletion strains, locus YLR371W, strain rom2, stronger effect = lower value
  normalized growth: 0.997
S. cerevisiae deletion strains, locus YLR384C, strain iki3, stronger effect = lower value
  normalized growth: 0.988
S. cerevisiae deletion strains, locus YLR418C, strain cdc73, stronger effect = lower value
  normalized growth: 0.986
S. cerevisiae deletion strains, locus YML016C, strain PPZ1, stronger effect = lower value
  normalized growth: 0.992
S. cerevisiae deletion strains, locus YML032C, strain rad52, stronger effect = lower value
  normalized growth: 1
S. cerevisiae deletion strains, locus YML120C, strain ndi1, stronger effect = lower value
  normalized growth: 0.998
S. cerevisiae deletion strains, locus YML124C, strain tub3, stronger effect = lower value
  normalized growth: 0.997
S. cerevisiae deletion strains, locus YMR058W, strain fet3, stronger effect = lower value
  normalized growth: 1.01
S. cerevisiae deletion strains, locus YMR078C, strain ctf18, stronger effect = lower value
  normalized growth: 0.984
S. cerevisiae deletion strains, locus YMR125W, strain sto1, stronger effect = lower value
  normalized growth: 0.987
S. cerevisiae deletion strains, locus YMR129W, stronger effect = lower value
  normalized growth: 0.995
S. cerevisiae deletion strains, locus YMR205C, strain PFK2, stronger effect = lower value
  normalized growth: 0.981
S. cerevisiae deletion strains, locus YMR223W, strain ubp8, stronger effect = lower value
  normalized growth: 1
S. cerevisiae deletion strains, locus YMR231W, strain pep5, stronger effect = lower value
  normalized growth: 1
S. cerevisiae deletion strains, locus YMR263W, strain SAP30, stronger effect = lower value
  normalized growth: 0.976
S. cerevisiae deletion strains, locus YMR307W, strain GAS1, stronger effect = lower value
  normalized growth: 0.921
S. cerevisiae deletion strains, locus YNL067W, strain RPL9B, stronger effect = lower value
  normalized growth: 0.993
S. cerevisiae deletion strains, locus YNL071W, strain lat1, stronger effect = lower value
  normalized growth: 0.987
S. cerevisiae deletion strains, locus YNL128W, strain TEP1, stronger effect = lower value
  normalized growth: 0.981
S. cerevisiae deletion strains, locus YNL153C, strain GIM3, stronger effect = lower value
  normalized growth: 0.979
S. cerevisiae deletion strains, locus YNL183C, strain NPR1, stronger effect = lower value
  normalized growth: 0.919
S. cerevisiae deletion strains, locus YNL209W, strain ssb2, stronger effect = lower value
  normalized growth: 1.02
S. cerevisiae deletion strains, locus YNL233W, strain BNI4, stronger effect = lower value
  normalized growth: 0.986
S. cerevisiae deletion strains, locus YNL248C, strain rpa49, stronger effect = lower value
  normalized growth: 0.994
S. cerevisiae deletion strains, locus YNL250W, strain rad50, stronger effect = lower value
  normalized growth: 0.987
S. cerevisiae deletion strains, locus YNL271C, strain bni1, stronger effect = lower value
  normalized growth: 0.992
S. cerevisiae deletion strains, locus YNL298W, strain CLA4, stronger effect = lower value
  normalized growth: 0.988
S. cerevisiae deletion strains, locus YNL307C, strain MCK1, stronger effect = lower value
  normalized growth: 0.991
S. cerevisiae deletion strains, locus YNL322C, strain KRE1 (second series), stronger effect = lower value
  normalized growth: 0.985
S. cerevisiae deletion strains, locus YNL322C, strain KRE1, stronger effect = lower value
  normalized growth: 0.99
S. cerevisiae deletion strains, locus YNR049C, strain mso1, stronger effect = lower value
  normalized growth: 1
S. cerevisiae deletion strains, locus YNR052C, strain pop2, stronger effect = lower value
  normalized growth: 0.991
S. cerevisiae deletion strains, locus YOL006C, strain TOP1, stronger effect = lower value
  normalized growth: 0.97
S. cerevisiae deletion strains, locus YOL012C, strain htz1
  normalized growth: 1.53
S. cerevisiae deletion strains, locus YOL147C, strain pex11, stronger effect = lower value
  normalized growth: 0.987
S. cerevisiae deletion strains, locus YOR001W, strain rrp6, stronger effect = lower value
  normalized growth: 0.991
S. cerevisiae deletion strains, locus YOR061W, strain CKA2, stronger effect = lower value
  normalized growth: 0.959
S. cerevisiae deletion strains, locus YOR069W, strain VPS5, stronger effect = lower value
  normalized growth: 0.997
S. cerevisiae deletion strains, locus YOR070C, strain gyp1, stronger effect = lower value
  normalized growth: 0.984
S. cerevisiae deletion strains, locus YOR080W, strain dia2, stronger effect = lower value
  normalized growth: 1
S. cerevisiae deletion strains, locus YOR083W, strain WHI5, stronger effect = lower value
  normalized growth: 1.01
S. cerevisiae deletion strains, locus YOR106W, strain vam3, stronger effect = lower value
  normalized growth: 0.994
S. cerevisiae deletion strains, locus YOR136W, strain idh2, stronger effect = lower value
  normalized growth: 0.997
S. cerevisiae deletion strains, locus YOR144C, strain elg1, stronger effect = lower value
  normalized growth: 0.986
S. cerevisiae deletion strains, locus YOR184W, strain ser1, stronger effect = lower value
  normalized growth: 1.01
S. cerevisiae deletion strains, locus YOR231W, strain MKK1, stronger effect = lower value
  normalized growth: 0.959
S. cerevisiae deletion strains, locus YOR265W, strain rbl2, stronger effect = lower value
  normalized growth: 0.995
S. cerevisiae deletion strains, locus YOR270C, strain vph1, stronger effect = lower value
  normalized growth: 0.979
S. cerevisiae deletion strains, locus YOR290C, strain snf2, stronger effect = lower value
  normalized growth: 1.02
S. cerevisiae deletion strains, locus YOR316C, strain cot1, stronger effect = lower value
  normalized growth: 0.98
S. cerevisiae deletion strains, locus YPL051W, strain arl3, stronger effect = lower value
  normalized growth: 1.01
S. cerevisiae deletion strains, locus YPL055C, strain LGE1, stronger effect = lower value
  normalized growth: 0.965
S. cerevisiae deletion strains, locus YPL078C, strain atp4, stronger effect = lower value
  normalized growth: 0.999
S. cerevisiae deletion strains, locus YPL106C, strain sse1, stronger effect = lower value
  normalized growth: 0.976
S. cerevisiae deletion strains, locus YPL240C, strain hsp82, stronger effect = lower value
  normalized growth: 0.989
S. cerevisiae deletion strains, locus YPL241C, strain CIN2, stronger effect = lower value
  normalized growth: 1.07 [resistant] (active)
S. cerevisiae deletion strains, locus YPL256C, strain CLN2, stronger effect = lower value
  normalized growth: 0.943
S. cerevisiae deletion strains, locus YPR119W, strain clb2, stronger effect = lower value
  normalized growth: 0.994
S. cerevisiae deletion strains, locus YPR141C, strain kar3, stronger effect = lower value
  normalized growth: 0.97
S. cerevisiae deletion strains, locus YPR163C, strain tif3, stronger effect = lower value
  normalized growth: 0.991
S. cerevisiae deletion strains, locus YPR167C, strain met16, stronger effect = lower value
  normalized growth: 0.98
S. cerevisiae deletion strains, strain wtn01, stronger effect = lower value
  normalized growth: 0.997
S. cerevisiae strains, strain wild type, stronger effect = lower value
  normalized growth: 0.996
